Laboratory results as given in PubChem BioAssay AID602292 (National Center for Advancing Translational Sciences (NCATS), 2012).
Among all 1,300 compounds or so, about 380 (29%) were called active. Not shown: some 37% with an inconclusive outcome. Calls follow the shape of the dose curve; as a rule, active = well fitted inhibition curve with a large enough effect; inconclusive = small, poorly fitted or top-dose-only effect; inactive = flat fitted curve, though single readings scatter. Some of the results follow.

biological target: Thyrotropin receptor (Homo sapiens) (UniProt P16473); assay: qHTS for antagonists of the Thyroid Stimulation Hormone Receptor: Hit Validation in Primary Screen; settings: TSHR-expressing cells, cAMP antagonist mode; series mostly up to 58 µM; activity change, negative = inhibition: at the top concentration; also: nearly all actives have a fitted effect of over 80% in size;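 as to activity change, negative = inhibition: cAMP by competitive HTRF where cellular cAMP lowers the 665 nm FRET signal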
Sequence (P16473 whole entry, looked up): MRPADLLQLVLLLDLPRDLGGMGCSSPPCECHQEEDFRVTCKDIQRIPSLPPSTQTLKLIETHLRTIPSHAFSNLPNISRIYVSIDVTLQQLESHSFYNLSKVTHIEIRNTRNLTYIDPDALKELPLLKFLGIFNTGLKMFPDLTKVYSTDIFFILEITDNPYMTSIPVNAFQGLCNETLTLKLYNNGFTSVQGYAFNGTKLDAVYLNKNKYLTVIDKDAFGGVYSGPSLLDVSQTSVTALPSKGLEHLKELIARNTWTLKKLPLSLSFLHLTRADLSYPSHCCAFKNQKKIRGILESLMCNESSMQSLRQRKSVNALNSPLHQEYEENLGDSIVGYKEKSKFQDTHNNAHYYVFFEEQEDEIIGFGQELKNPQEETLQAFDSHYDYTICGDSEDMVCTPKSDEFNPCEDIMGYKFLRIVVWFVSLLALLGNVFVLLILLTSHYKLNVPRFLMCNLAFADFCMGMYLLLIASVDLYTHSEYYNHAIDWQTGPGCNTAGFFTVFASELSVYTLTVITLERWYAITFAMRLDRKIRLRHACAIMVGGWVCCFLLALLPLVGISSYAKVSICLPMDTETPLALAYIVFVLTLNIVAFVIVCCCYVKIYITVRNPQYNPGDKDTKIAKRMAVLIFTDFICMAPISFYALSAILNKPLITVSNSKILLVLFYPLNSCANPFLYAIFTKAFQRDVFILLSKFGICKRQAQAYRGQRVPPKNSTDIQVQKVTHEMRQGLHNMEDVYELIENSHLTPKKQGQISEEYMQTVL
Procedure, shortened: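 TSHR-expressing cells were pretreated with compound, then stimulated with TSH at EC80 (4nM final) for 2 hours at 37 deg C. Cellular cAMP measured by competitive HTRF (anti-cAMP cryptate, cAMP-d2) after 30 min at room temperature.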
% is scaled to controls: 0 for no effect and ±100 for the full control effect; potency is read from the fitted curve at half-maximal effect.

Activity change, negative = inhibition, inactive:
Cc1cc(C#N)c(SCC(N)=O)nc1-c1ccc(F)cc1 -6.37%
COc1ccc(NC(=O)Cc2nc3ccccc3[nH]2)cc1 -2.71%
C=CCOc1c(Cl)cc(CNc2ccc(N(C)C)cc2)cc1OC -6.8%
CCOc1ccnc2c1c(=O)n(Cc1cc(OC)cc(OC)c1)c(=O)n2C -3.23%
CCSc1ccc(C(=O)Nc2ccc(Br)cn2)cc1[N+](=O)[O-] -1.87%
COc1ccc(CNC(=O)CCS(=O)(=O)c2cc3c(cc2Cl)NC(=O)CO3)cc1 -4.93%
Cc1ccc(-n2nc3c(=O)n(C(C)C(=O)NC4CC4)nc(C)c3c2C)cc1 (stereo not drawn) -5.96%
Cc1cc(C)cc(N=C2NC(=O)CS2)c1 -5.01%
COc1ccc(CNC(=O)CCS(=O)(=O)c2ccc3c(c2)CCN3C(C)=O)cc1 -3.72%
COC(=O)c1nc2n(n1)C(c1cccc(Cl)c1)C1=C(CCCC1=O)N2 (stereo not drawn) -1.3%
O=C(CC1C(=O)NCCN1Cc1cccc(F)c1F)NCCCC1CCCC1 (stereo not drawn) -0.634%
COCCNc1oc(Cc2cccc3ccccc23)nc1C#N -5.82%
CC(=O)c1ccc(N(C(=O)CNC(=O)c2ccco2)C(C(=O)NC2CCCC2)c2ccncc2)cc1 (stereo not drawn) -7.52%
CC1CN(C(=O)CCn2c(=O)oc3ccccc32)CC(C)O1 (stereo not drawn) -1.5%
COCc1c(C(=O)Nc2cccc(S(=O)(=O)N3CCCCC3)c2)oc2ccccc12 -16.5%
COC(=O)CN(c1ccc(C)cc1)S(=O)(=O)c1ccc2c(c1)n(C)c(=O)c(=O)n2C -6.66%
CC(C)NC(=O)COc1coc(CN2CCN(c3ccccc3F)CC2)cc1=O -7.58%
Cc1ccc(NC(=O)Cn2ncc3c([nH]c4ccccc43)c2=O)cc1Cl -8.04%
CCOc1cc(S(=O)(=O)n2cnc(C)c2)ccc1Cl -13.9%
CC(=O)N1CCc2cc(Br)cc(S(=O)(=O)N3CCC(C(=O)O)CC3)c21 -11.2%
Cc1ccc(NC(=O)c2cccc(OCc3c(C)noc3C)c2)cc1S(=O)(=O)Nc1ccccc1Cl -8.07%
CCN(c1ccccc1)S(=O)(=O)c1ccc(NCC2COc3ccccc3O2)nc1 (stereo not drawn) -10.9%
Cc1cc(C)cc(OC(C)C(=O)NCCCn2ccnc2)c1 (stereo not drawn) -1.84%
CC(=O)Nc1ccc(S(=O)(=O)Nc2c(NC3CCCCC3)c3ccccc3oc2=O)cc1 0.576%
CN(C)c1nc(=S)nc(NCc2ccccc2)[nH]1 -3.2%
CCOc1ccccc1NC(=O)C(NCCc1ccc(OC)cc1)c1ccccc1 (stereo not drawn) -6.08%

Potency, active:
Cc1ccc(S(=O)(=O)/N=C2/NC(=O)/C(=C\c3cc(Br)cc(Br)c3O)S2)cc1 15.1 µM
CCN(CC)S(=O)(=O)c1cccc(C(=O)Nc2nc3cc4c(cc3s2)OCCO4)c1 21.3 µM
CCC(=O)OCCNc1cc(Sc2nccn2C)c2nonc2c1[N+](=O)[O-] 19 µM
O=c1cc(-c2ccccc2)nc2c(-c3ccccc3)c(C(F)(F)F)[nH]n12 6.01 µM
COc1ccc(CC(=O)Nc2cccc(-c3nnc(-c4cccc(C)c4)o3)c2)cc1OC 4.26 µM
CCC1CCCCN1S(=O)(=O)c1ccc(NC(=O)c2nc(S(C)(=O)=O)ncc2Cl)cc1 (stereo not drawn) 9.53 µM
Cc1ccc(S(=O)(=O)NC(=O)Nc2ccc(N(C)C)cc2)cc1 30.1 µM
COc1ccc(-c2csc(NC(=O)c3ccccc3NS(=O)(=O)c3ccc(F)c(F)c3)n2)cc1 5.36 µM
COc1ccc(/C=N/NC(=O)c2ccoc2C)cc1COc1c(C)cccc1C 12 µM
CSc1nc(N)nc(SCC(=O)Nc2ccc(Cl)cc2)c1C#N 30.1 µM
CCOC(=O)Cc1csc(NC(=O)COc2ccc(N(C)S(=O)(=O)c3cccs3)cc2)n1 23.9 µM
O=C(O)c1ccc(NC2=C(Cl)C(=O)c3ccccc3C2=O)cc1 30.1 µM
COC(=O)c1ccc(/C(O)=C(\C#N)c2nc3ccccc3s2)cc1 15.1 µM
S=C(Nc1ccc(Oc2ccccc2)cc1)NC1CCCCCC1 12 µM
CCOc1cc(N2CCOCC2)c(OCC)cc1NC(=O)c1cccc(S(=O)(=O)N2CCOCC2)c1 9.53 µM
CC(CNC(=O)c1cc(COc2ccc3ncccc3c2)on1)c1ccccc1 (stereo not drawn) 23.9 µM
O=C(Nc1cccc(Cl)c1)c1cc(N=Nc2ccc([N+](=O)[O-])cc2Cl)ccc1O 0.478 µM
CCc1ccc(/C=C/C(=O)c2cc(Br)ccc(=O)c2O)cc1 9.53 µM
CC1CCC(C(C)C)C(OC(=O)Cn2c(-c3ccccc3)[n+](C)c3ccccc32)C1 (stereo not drawn) 30.1 µM
CCOc1ccc(-c2csc(/C(C#N)=C\c3ccc(O)c([N+](=O)[O-])c3)n2)cc1 6.01 µM
C=CCN1C(=O)/C(=C/c2ccc(OC(C)=O)c(OCC)c2[N+](=O)[O-])SC1=S 7.57 µM
O=S(=O)(Nc1cccnc1)c1ccc(Br)c2ccccc12 26.9 µM
